PubChem BioAssay (NCI)
Compounds without any hit were thinned out: in the full panel of roughly 79,000, 15% have a hit. The source made the active and inactive calls. Cut-off read from the data, not from the text of the source: active = growth inhibition above about 70%; inactive = the rest.

Legend:
[1] = NCI Yeast Anticancer Drug Screen. Data for the rad52 strain (AID 147);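 note: 0% = growth of vehicle-treated control cultures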; conditions: S. cerevisiae rad52 mutant growth inhibition, stronger effect = higher value
Outline: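 Screen used a yeast mutant impaired in DNA repair. After compound exposure, growth was measured. Values reflect inhibition compared with vehicle-treated cells.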

[2] = NCI Yeast Anticancer Drug Screen. Data for the wt1 strain (AID 149);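 note: 0% = growth of vehicle-treated wt1 cultures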; conditions: S. cerevisiae wt1 strain (SPY 50644) growth inhibition, stronger effect = higher value
Outline: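 Yeast wt1 strain exposed to compounds; growth inhibition measured relative to vehicle-treated controls.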

[3] = NCI Yeast Anticancer Drug Screen. Data for the rad50EPP+ strain (AID 151);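 note: 0% = growth of vehicle-treated control cultures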; conditions: S. cerevisiae rad50 mutant strain, stronger effect = higher value
Outline: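 Exposing the rad50EPP+ strain to each compound, growth was compared with vehicle-only cultures to give inhibition.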

[4] = NCI Yeast Anticancer Drug Screen. Data for the mgt1 strain (AID 153); conditions: S. cerevisiae mgt1 mutant growth inhibition, stronger effect = higher value
Outline: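 Genetically defined yeast (mgt1) treated with compound; inhibition of growth expressed against vehicle-treated controls.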

[5] = NCI Yeast Anticancer Drug Screen. Data for the rad50 strain (AID 155);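 note: 0% = growth of vehicle-only cultures of the same strain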; conditions: S. cerevisiae rad50 strain growth inhibition, stronger effect = higher value
Outline: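 Yeast carrying a defined DNA repair defect were exposed to test compounds, and growth was compared with vehicle-treated controls to give percent inhibition.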

[6] = NCI Yeast Anticancer Drug Screen. Data for the mec2-1 strain (AID 157); conditions: S. cerevisiae mec2-1 strain, stronger effect = higher value
Outline: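 Readout is yeast growth inhibition, normalised to vehicle-treated controls, in the mec2-1 strain exposed to compound.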

[7] = NCI Yeast Anticancer Drug Screen. Data for the rad14 strain (AID 159);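 note: 0% = growth of vehicle-treated control cultures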; conditions: S. cerevisiae rad14 strain growth inhibition, stronger effect = higher value
Outline: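 Yeast cells carrying a defined DNA-repair defect were exposed to compounds, and growth inhibition was calculated relative to vehicle-treated control cultures.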

[8] = NCI Yeast Anticancer Drug Screen. Data for the sgs1 mgt1 strain (AID 161);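 note: 0% = growth of cultures given vehicle only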; conditions: S. cerevisiae sgs1 mgt1 strain, stronger effect = higher value
Outline: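 Compounds are added to genetically altered yeast, and growth is compared with cultures given vehicle alone to give percent inhibition.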

[9] = NCI Yeast Anticancer Drug Screen. Data for the CLN2oe strain (AID 163);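 note: 0% = growth of vehicle-only control cultures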; conditions: S. cerevisiae CLN2oe strain, stronger effect = higher value
Outline: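 Values reflect how much compound exposure reduced yeast growth, referenced to vehicle-exposed cells. Assay organism is a strain with a defined genetic change affecting cell-cycle control.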

[10] = NCI Yeast Anticancer Drug Screen. Data for the cln2 rad14 strain (AID 165);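 note: 0% = growth equal to vehicle treated cultures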; conditions: S. cerevisiae cln2 rad14 strain, stronger effect = higher value
Outline: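 Relative to vehicle controls, growth inhibition of compound-treated cln2 rad14 yeast was recorded.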

[11] = NCI Yeast Anticancer Drug Screen. Data for the bub3 strain (AID 167); conditions: S. cerevisiae bub3 mutant strain, stronger effect = higher value
Outline: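 Compounds were applied to a genetically altered yeast strain carrying a cell-cycle control defect. Growth inhibition was scored against vehicle-treated controls.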

[12] = NCI Yeast Anticancer Drug Screen. Data for the wt2 strain (AID 169);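 note: 0% = growth of vehicle-treated yeast cultures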; conditions: S. cerevisiae wt2 strain growth inhibition, stronger effect = higher value
Outline: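 Values express reduction in yeast growth under compound treatment, referenced to vehicle-treated cells.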

[13] = NCI Yeast Anticancer Drug Screen. Data for the mlh1 strain (AID 171);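 note: 0% = growth of vehicle-treated control cultures of the same strain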; conditions: S. cerevisiae mlh1 strain growth inhibition, stronger effect = higher value
Outline: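 Steps: expose the defined-mutant yeast strain to compound; expose a parallel culture to vehicle; measure growth; express compound effect as inhibition relative to the vehicle culture.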

[14] = NCI Yeast Anticancer Drug Screen. Data for the sgs1 strain (AID 173);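 note: 0% = growth of vehicle-only control cultures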; conditions: S. cerevisiae sgs1 mutant, stronger effect = higher value
Outline: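 Treat defined-mutant yeast with compound; measure growth; calculate inhibition relative to vehicle-treated cells.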

[15] = NCI Yeast Anticancer Drug Screen. Data for the mlh1 rad18 strain (AID 175); conditions: S. cerevisiae mlh1 rad18 strain growth inhibition, stronger effect = higher value
Outline: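 Test agents were incubated with a yeast strain of defined genotype (DNA damage repair defect). Inhibition of growth was derived by comparison with vehicle-exposed cultures.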

[16] = NCI Yeast Anticancer Drug Screen. Data for the rad18 strain (AID 177); conditions: S. cerevisiae rad18 mutant growth inhibition, stronger effect = higher value
Outline: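 A genetically defined yeast mutant impaired in DNA damage repair was treated with test compounds, then its growth was measured against cultures receiving vehicle alone.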

[17] = at 5.0 µM (retest, dose inferred, filed as 0.5)
[18] = at 50.0 µM (retest, dose inferred, filed as 5.0)

Measured: growth inhibition

CC/C(=C(\c1ccccc1)c1ccc(OCCN(C)C)cc1)c1ccccc1
inactive: [1]; at 1.2 µM 15% | [1]; at 3.7 µM 11% | [1]; at 11.0 µM 38% | [2]; at 1.2 µM 8% | [2]; at 3.7 µM -8% | [2]; at 11.0 µM 22% | [2]; at 100.0 µM 50% | [3]; at 1.2 µM 12% | [3]; at 3.7 µM 2% | [3]; at 11.0 µM 1% | [4]; at 1.2 µM 7% | [4]; at 3.7 µM 8% | [5]; at 1.2 µM 9% | [5]; at 3.7 µM 21% | [5]; [17] 44% | [5]; at 11.0 µM 64% | [6]; at 1.2 µM -9% | [6]; at 3.7 µM -11% | [6]; [17] 46% | [6]; at 11.0 µM 46% | [7]; at 1.2 µM -26% | [7]; at 3.7 µM -9% | [8]; [17] -12% | [9]; at 1.2 µM 4% | [9]; at 3.7 µM 14% | [10]; [17] 30% | [11]; at 1.2 µM 5% | [11]; at 3.7 µM 10% | [11]; [17] 24% | [11]; at 11.0 µM 38% | [12]; at 1.2 µM -9% | [12]; at 3.7 µM -15% | [12]; at 11.0 µM 55% | [13]; at 1.2 µM -3% | [13]; at 3.7 µM 0% | [14]; at 1.2 µM 0% | [14]; at 3.7 µM 1% | [15]; [17] 46% | [15]; at 50.0 µM 40.4% | [16]; at 1.2 µM 13% | [16]; at 3.7 µM 12%
active: [1]; at 33.0 µM 98% | [1]; at 100.0 µM 98% | [2]; at 33.0 µM 98% | [3]; at 33.0 µM 97% | [3]; at 100.0 µM 97% | [4]; at 11.0 µM 94% | [4]; at 33.0 µM 98% | [4]; at 100.0 µM 97% | [5]; at 33.0 µM 98% | [5]; [18] 99% | [5]; at 50.0 µM 90% | [5]; at 100.0 µM 97% | [6]; at 33.0 µM 98% | [6]; [18] 99% | [6]; at 50.0 µM 93.4% | [6]; at 100.0 µM 97% | [7]; at 11.0 µM 89% | [7]; at 33.0 µM 97% | [7]; at 100.0 µM 96% | [8]; [18] 98% | [8]; at 50.0 µM 92.8% | [9]; at 11.0 µM 82% | [9]; at 33.0 µM 98% | [9]; at 100.0 µM 97% | [10]; [18] 99% | [10]; at 50.0 µM 92% | [11]; at 33.0 µM 98% | [11]; [18] 92% | [11]; at 50.0 µM 91.5% | [11]; at 100.0 µM 98% | [12]; at 33.0 µM 98% | [12]; at 100.0 µM 97% | [13]; at 11.0 µM 82% | [13]; at 33.0 µM 97% | [13]; at 100.0 µM 97% | [14]; at 11.0 µM 84% | [14]; at 33.0 µM 97% | [14]; at 100.0 µM 97% | [15]; [18] 99% | [16]; at 11.0 µM 71% | [16]; at 33.0 µM 98% | [16]; at 100.0 µM 98%

COC(=O)c1ccc(NCC2=CC(=O)C=CC2=O)cc1O
inactive: [1]; at 1.2 µM 13% | [1]; at 3.7 µM 34% | [2]; at 1.2 µM -14% | [2]; at 3.7 µM 2% | [2]; at 11.0 µM 68% | [3]; at 1.2 µM 17% | [3]; at 3.7 µM 63% | [4]; at 1.2 µM 9% | [4]; at 3.7 µM 30% | [5]; at 1.2 µM 12% | [5]; at 3.7 µM 32% | [5]; [17] 12% | [6]; at 1.2 µM -2% | [6]; at 3.7 µM 17% | [6]; [17] 13% | [7]; at 1.2 µM 33% | [7]; at 3.7 µM 61% | [8]; [17] 50% | [9]; at 1.2 µM 8% | [9]; at 3.7 µM 33% | [10]; [17] 36% | [11]; at 1.2 µM -3% | [11]; at 3.7 µM 10% | [11]; [17] 66% | [11]; at 11.0 µM 20% | [12]; at 1.2 µM 20% | [12]; at 3.7 µM 56% | [13]; at 1.2 µM 17% | [13]; at 3.7 µM 51% | [14]; at 1.2 µM 3% | [14]; at 3.7 µM 30% | [15]; [17] 0% | [16]; at 1.2 µM 18% | [16]; at 3.7 µM 32%
active: [1]; at 11.0 µM 80% | [1]; at 33.0 µM 97% | [1]; at 100.0 µM 92% | [2]; at 33.0 µM 97% | [2]; at 100.0 µM 93% | [3]; at 11.0 µM 89% | [3]; at 33.0 µM 97% | [3]; at 100.0 µM 92% | [4]; at 11.0 µM 77% | [4]; at 33.0 µM 97% | [4]; at 100.0 µM 91% | [5]; at 11.0 µM 75% | [5]; at 33.0 µM 95% | [5]; [18] 96% | [5]; at 50.0 µM 91% | [5]; at 100.0 µM 93% | [6]; at 11.0 µM 70% | [6]; at 33.0 µM 97% | [6]; [18] 98% | [6]; at 50.0 µM 93.2% | [6]; at 100.0 µM 89% | [7]; at 11.0 µM 98% | [7]; at 33.0 µM 98% | [7]; at 100.0 µM 92% | [8]; [18] 98% | [8]; at 50.0 µM 93.5% | [9]; at 11.0 µM 78% | [9]; at 33.0 µM 96% | [9]; at 100.0 µM 93% | [10]; [18] 93% | [10]; at 50.0 µM 89.9% | [11]; at 33.0 µM 95% | [11]; [18] 98% | [11]; at 50.0 µM 91.1% | [11]; at 100.0 µM 93% | [12]; at 11.0 µM 94% | [12]; at 33.0 µM 97% | [12]; at 100.0 µM 92% | [13]; at 11.0 µM 90% | [13]; at 33.0 µM 98% | [13]; at 100.0 µM 94% | [14]; at 11.0 µM 76% | [14]; at 33.0 µM 97% | [14]; at 100.0 µM 91% | [15]; [18] 93% | [15]; at 50.0 µM 92.2% | [16]; at 11.0 µM 85% | [16]; at 33.0 µM 97% | [16]; at 100.0 µM 95%
